From PubChem
The list is not random: actives were taken first. Their share in the collection is about 21%.
Pf growth 48h = inhibits P. falciparum growth in the first generation, 48 h; P. falciparum luciferase growth in erythrocytes, 48 h; AID 504832; actives 5.9% (n = 310,000); Potency, µM (titrated, usually from 28.7 µM), for inactives: at the top dose activity change, negative = inhibition, most hits filed as inhibitors; also: potency is read from the fitted curve at half-maximal effect; % is scaled to controls: 0 for no effect and ±100 for the full control effect
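Cell-based growth assay: transgenic P. falciparum expressing firefly luciferase, cultured in red cells within RPMI 1640 containing 0.5% w/v Albumax, 24 mM bicarbonate and gentamycin. A drop in luciferase activity indicates inhibition.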
HCV inhibitor = blocks hepatitis C virus; Huh7.5.1 HCVcc-Cre infection, luciferase reporter, 44 h; Potency, µM (doses to about 41.8 µM), without a hit: at the top dose activity change, negative = inhibition, actives largely listed as inhibitors; actives 3.4% (n = 340,000); also: potency is read from the fitted curve at half-maximal effect; % is scaled to controls: 0 for no effect and ±100 for the full control effect
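A cell-based infection assay in which seeded cells (1,000 per well) receive test compound after 4 h, are inoculated with HCVcc-Cre at approximately 0.5 moi, and are incubated 44 h before luminescence detection.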
HCMV inh = inhibitors of human cytomegalovirus. AID 1259415. actives 4.5% (n = 410,000). HFF cells, HCMV-luciferase reporter, 72 h; stronger effect = lower value. activity change, negative = inhibition, % at 57.5 µM; in the data active = activity change below about -60%; inconclusive = no clear call, values can overlap the other calls; inactive = above about -39%; also: % is scaled to controls: 0 for no effect and ±100 for the full control effect
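Compounds were evaluated in HFFs infected with an HCMV luciferase reporter virus (MOI 1 PFU/cell). Luciferase in lysates collected 72 h post infection served as the replication measure.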
Shiga inhibitor = inhibitors of Shiga toxin in Vero cells; inhibition, % at 38.7 µM; Vero cells, Shiga toxin protein synthesis inhibition reporter; actives 9.2% (n = 290,000); in the data active = inhibition mostly above about 28%, no sharp cut-off; inactive = mostly below about 43%; also: 0% is about no effect
Cycloheximide cs = counter-screen for Shiga toxin inhibitors: cycloheximide protein synthesis inhibition | AID 2314 | max response, % | cell reporter, cycloheximide protein synthesis inhibition counterscreen | actives 12% (n = 300,000); in the data active = max response mostly above about 13%, no sharp cut-off; inactive = mostly below about 14%; also: read at 38.3 µM for the half of the compounds with a filed dose; 0% is about no effect
Pf growth 96h = inhibits malaria parasite growth, 96 h | P. falciparum luciferase reporter growth, 96 h | Potency, µM (doses to about 28.7 µM), for the others: top-dose activity change, negative = inhibition, actives largely listed as inhibitors | actives 6.9% (n = 320,000) | AID 504834; also: potency is read from the fitted curve at half-maximal effect; % is scaled to controls: 0 for no effect and ±100 for the full control effect
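Cell-based qHTS: luciferase-tagged P. falciparum in erythrocytes (2% hematocrit, 0.05% parasitemia final) incubated with compounds for 96 hours, 37 C, 5% CO2; luciferase detection reagent then added and luminescence measured.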
* marks the source's active call; other numbers are inactive results; i = inactive; ? = inconclusive; · = not tested or not shown. Unless noted, calls follow the shape of the dose curve; as a rule, active = well fitted inhibition curve with a large enough effect; inconclusive = small, poorly fitted or top-dose-only effect, or another doubt; inactive = no such curve, though single readings can be large or run the other way.

SMILES | Pf growth 48h | HCV inhibitor | HCMV inh | Shiga inhibitor | Cycloheximide cs | Pf growth 96h
COc1cc(CC(=O)Nc2cc(S(=O)(=O)N3CCOCC3)ccc2N2CCCC2)cc(OC)c1OC | · | 25% | 1 | · | · | ·
CC(=O)N/C(=C\c1ccc(Br)s1)C(=O)O | 35% | 21% | · | 8 | 6 | i
Cc1csc(SCC(=O)NC2CCCC2)n1 | -18% | 27% | -31 | · | · | -15%
CC(C)(C)Nc1nc(N)nc(Cl)n1 | 21% | 6% | -31 | -7 | -3 | 31%
COc1ccc(OC(=O)/C=C/c2ccc([N+](=O)[O-])cc2)cc1 | ? | 1% | -25 | 3 | -2 | -20%
COC(=O)c1sccc1NC(=O)Nc1ccc(OC)c(OC)c1 | ? | 3% | 10 | -6 | 12 | ?
CCOc1ccc(NC(=O)NC23CC4CC(CC(C4)C2)C3)cc1 | -17% | -3% | 0 | 34 | 15* | 9%
COCCNc1nc(NCc2ccccc2)nc2ccsc12 | · | · | -61* | · | · | ·
CC[C@@]1(O)CC2CN(CCc3c([nH]c4ccccc34)[C@](C(=O)OC)(c3cc4c(cc3OC)N(C)C3[C@@](O)(C(=O)OC)C(OC(C)=O)[C@]5(CC)C=CCN6CC[C@@]43C65)C2)C1 (stereo not given in full) | 0.76µM* | · | · | · | · | 0.54µM*
CCOC(=O)C1CCC(CN(Cc2c(Cl)cccc2Cl)S(=O)(=O)c2ccc(F)c(C)c2)CC1 (stereo not given) | · | · | -26 | · | · | ·
Cc1cccc(NC(=S)NNC(=O)c2csc(C)c2)c1 | 163% | 20% | -30 | 22* | 24* | 184%
CCOc1ccc2nc(N3CCN(C(=O)c4ccco4)CC3)sc2c1 | · | · | 23 | · | · | ·
Cc1oc(-c2ccccc2Cl)nc1CSCC(=O)NC1CCCC1 | · | -12% | -75* | -7 | -1 | ?
CCOc1ccc(NC(=O)CSC2=Nc3ccccc3C3=NC(CC(=O)NCc4ccccc4OC)C(=O)N23)cc1 (stereo not given) | · | · | 0 | · | · | ·
Cc1nc(NC(=O)c2cnccn2)ccc1Br | 236% | 9% | 50 | 107* | 43* | 75%
CC1CC(C)CN(Cc2nc(N)nc(Nc3ccccc3)n2)C1 (stereo not given) | ? | 11% | -11 | 14 | 2 | 10µM*
COc1ccc(OCCSc2ncc(CO)n2C)cc1 | 57% | 12% | 13 | 30 | 12 | 68%
COC(=O)C1=C(C(=O)c2ccccc2)C(c2ccc(O)c(OC)c2)n2nnnc2N1 (stereo not given) | 0% | 8% | 4 | -6 | -2 | -53%
Cc1ccc(C(=O)C=CNNC(=O)c2ccccc2)cc1 | -2% | ? | 16 | 44* | 33* | ?
Cc1cc(C(=O)N2CCC2(C)C(=O)NS(=O)(=O)c2cccc(Cl)c2)nn1C (stereo not given) | · | · | 18 | · | · | ·
Cc1ccc2c(CC(=O)N(Cc3ccc(N(C)C)cc3)Cc3ccco3)coc2c1C | · | · | 19 | · | · | ·
O=C(Nc1ccccc1C(=O)NC(Cc1ccc(O)cc1)C(=O)O)c1ccccc1 (stereo not given) | 12% | 8% | -1 | 21 | -1 | -18%
CC1CCCN(S(=O)(=O)c2ccc(C(=O)Nc3nnc(-c4ccccc4Cl)o3)cc2)C1 (stereo not given) | ? | -9% | -98* | -5 | -1 | ?
Cc1ccc2nc(-c3ccc(NC(=O)COC(=O)c4ccc(=O)[nH]c4)cc3)sc2c1 | 323% | 1% | 38 | 61* | 65* | 16%
Cc1onc(-c2ccccc2)c1C(=O)NC(=S)NNC(=O)c1cc(-c2ccc(F)cc2)n[nH]1 | -13% | -23% | 20 | 44 | 17 | ?
SMILES | Pf growth 48h | HCV inhibitor | HCMV inh | Shiga inhibitor | Cycloheximide cs | Pf growth 96h
COc1ccccc1-n1c(SCC(=O)Nc2ccc(Br)cc2)nc(O)cc1=O | -4% | 21% | -2 | -27 | -2 | -3%
CCOc1cccc(CNc2ccc(O)cc2)c1OCc1ccc(Cl)cc1 | ? | 1% | ? | 6 | -1 | -11%
CCOc1ccc(-c2cc(C(=O)N3CCN(c4ccc(C)cc4)C(C)C3)c3ccccc3n2)cc1 (stereo not given) | · | · | 61 | · | · | ·
Cc1ccccc1OCC(=O)NNC(=O)C1CCN(c2ncnc3sc(C)c(C)c23)CC1 | ? | ? | -14 | · | · | ?
COc1ccccc1NC(=O)n1ncc2c(C)cccc21 | · | · | 26 | · | · | ·
CCCCSc1nc(C)c(C(C)=O)cc1C#N | 20% | -26% | 11 | 79* | 32* | 10%
CCOC(=O)c1ccc(NCc2ccncc2)cc1 | · | 3% | -38 | · | · | ·
COc1ccc(-c2cc3ncnc(Cl)c3s2)cc1 | 138% | -10% | 114 | 58 | 33* | 107%
COc1ccc(CNC(=O)CCC2N=C3c4ccccc4N=C(SCC(=O)NCC4CCCO4)N3C2=O)cc1 (stereo not given) | ? | 6% | ? | -1 | -1 | 13µM*
CCOC(=O)c1ccc(NC(=S)NCc2ccccc2)cc1 | 35% | -5% | -38 | 21 | 12* | -18%
Cc1nc(-c2nc(-c3c(C(=O)NN)noc3C)cs2)cs1 | 204% | 0% | 12 | 66* | 28* | 259%
COc1cc(OC)cc(C(=O)N[C@H](C(=O)Nc2nnc(C3CC3)s2)C(C)C)c1 | -6% | -17% | 45 | 18 | -2 | -1%
CC(C)CCn1nc(C(=O)Nc2nc3c(s2)CCCC3)c2ccccc2c1=O | 10µM* | ? | -18 | -17 | 7 | ?
CCCCN1c2ccccc2N(CCCO)c2cc(C)nnc21 | ? | -8% | -10 | 23 | 14* | ?
CN(C)c1ccc(NC(=O)CSc2nc3ccccc3c(=O)n2CC2CCCO2)cc1 (stereo not given) | -13% | 2% | ? | -7 | -5 | 4.1µM*
COC(=O)C(C)NC(=O)N1CCN(c2nnc(C)c3c(C)n(-c4ccc(Cl)cc4)nc23)CC1 (stereo not given) | · | · | -2 | · | · | ·
Cc1cc(/C=C(\C#N)C(=O)Nc2ccccc2F)c(C)[nH]1 | 178% | ? | 82 | 64* | 46* | -27%
Cc1ccc(NC(=O)c2cnccn2)c(OC(F)F)c1 | ? | 13µM* | -14 | 9 | -1 | ?
COCCN(Cc1cc2ccc(C)cc2[nH]c1=O)S(=O)(=O)c1ccccc1 | 0% | 0% | -31 | -8 | -4 | ?
CCC(=O)N1CCn2c1nc1ccccc12 | 23% | ? | 36 | -17 | -1 | 69%
